Test results taken from PubChem BioAssay (NCATS).
Inconclusive results are not listed. Calls of active or inactive are those of the source. Unless noted, calls come from the whole dose curve; as a rule, active = well fitted inhibition curve with a large enough effect; inconclusive = small, poorly fitted or top-dose-only effect; inactive = no such curve, though single readings can be large or run the other way.

Assay: High-throughput drug toxicity screening in the BPDCN cell line Cal-1 (AID 1224825; call rule not given here)
Conditions: Cal-1 BPDCN cell viability, qHTS; at 45.8 µM (top of the series) unless noted
How it was run: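 CellTiter-Glo luminescence after 48 h compound exposure; percent activity scaled with DMSO as 100% and bortezomib (9.2 uM final) as 0%. Cal-1 cells seeded at 500/well in RPMI, 10% FBS, no phenol red.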

Row | SMILES | viability (% of control) [%]
1 | O=c1[nH]nc(OCCCc2ccc(Cl)cc2)c(NCc2cccnc2)c1Br | 8.48
2 | CC[C@H]1OC(=O)[C@H](C)[C@@H](O[C@H]2C[C@@](C)(OC)[C@@H](O)[C@H](C)O2)[C@H](C)[C@@H](O[C@@H]2O[C@H](C)C[C@H](N(C)C)[C@H]2O)[C@](C)(O)C[C@H](C)C(=NOCOCCOC)[C@H](C)[C@@H](O)[C@]1(C)O | 113
3 | NC(N)=Nc1nc(CSCCC(N)=NS(N)(=O)=O)cs1 | 50.4
4 | COc1cc2nc(-c3cc(F)ccc3O)nc(N[C@@H]3CNC[C@@H]3C(C)(C)O)c2cc1OC | 5.24
5 | Cc1[nH]c(C=C2C(=O)Nc3ccc(S(=O)(=O)N(C)c4cccc(Cl)c4)cc32)c(C)c1C(=O)N1CCN(C)CC1 | 0.852
6 | C#CCN(C)CC1=Cc2ccccc2Oc2ccccc21 | 98
7 | Cc1ccccc1C(=O)c1ccc(Nc2ccc(Br)cc2N)cc1Cl | 79.6
8 | CN(CC=CC#CC(C)(C)C)Cc1cccc2ccccc12 | 115
9 | CC(O)=C(C#N)C(=O)Nc1ccc(C(F)(F)F)cc1 | 81.4
10 | CC(C)C[C@@H](C(=O)N[C@H](C(=O)OC1CCCC1)c1ccccc1)[C@H](O)C(=O)NO | 8.67
11 | COc1c(C)c2c(c(O)c1CC=C(C)CCC(=O)O)C(=O)OC2 | 16.3
12 | CC(C)CN(C[C@H](O)[C@H](Cc1ccccc1)NC(=O)O[C@H]1CCOC1)S(=O)(=O)c1ccc(N)cc1 | 97.6
13 | COc1ccc(-c2nc3ccc(C4=NNC(=O)CC4C)cc3[nH]2)cc1 (configuration not stated) | 107
14 | CCCCC(F)(F)[C@@]1(O)CC[C@H]2[C@H](CC(=O)[C@@H]2CCCCCCC(=O)O)O1 | 106
15 | CC1(C)[C@H]2CC[C@]3(C)[C@@H](C(=O)C=C4[C@@H]5C[C@@](C)(C(=O)O)CC[C@]5(C)CC[C@]43C)[C@@]2(C)CC[C@@H]1O | 111
16 | O=c1[nH]c(=O)n([C@H]2C[C@@H](O)[C@@H](CO)O2)cc1C(F)(F)F | 13.9
17 | Nc1ncnc2c1ncn2[C@@H]1O[C@H](CO)[C@@H](O)[C@@H]1O | 18.3
18 | CC(NCCc1ccc(O)cc1)C(O)c1ccc(O)cc1 (configuration not stated) | 107

Row | SMILES | viability (% of control) [%]
19 | NC(=O)c1ncn([C@@H]2O[C@H](CO)[C@@H](O)[C@@H]2O)n1 | 73.5
20 | O=C(c1ccc(C(=O)N2CCC(N3CCCC3)CC2)c(Nc2ccccc2)c1)N1CCC(N2CCCC2)CC1 | 113
21 | C[C@@H]1[C@H](O)[C@@H](C)C=CC=CC=CC=CC=CC=CC=C[C@H](O[C@@H]2O[C@H](C)[C@H](O)[C@H](N)[C@@H]2O)C[C@@H]2O[C@](O)(C[C@@H](O)C[C@@H](O)[C@H](O)CC[C@@H](O)C[C@@H](O)CC(=O)O[C@H]1C)C[C@H](O)[C@@H]2C(=O)O | 4.45
22 | NS(=O)(=O)c1cc(Cl)c(Cl)c(S(N)(=O)=O)c1 | 125
23 | COc1cc(Cl)cn2c(-c3cccc(NC4CNC4)n3)cnc12 | 5.98
24 | CN1CCc2c(n(Cc3ccc(C(=O)NO)cc3)c3ccccc23)C1 | 3.16
25 | CC(C)C[C@@H](N)[C@H](O)C(=O)N[C@H](C(=O)N[C@H](C(=O)N[C@@H](CC(=O)O)C(=O)O)C(C)C)C(C)C | 104
26 | CC1(C)C(N(O)C(=O)Nc2ccc(Cl)cc2)N(c2ccc(Cl)cc2)C(=O)N1CC(=O)NN=CC=Cc1ccc([N+](=O)[O-])o1 (configuration not stated) | 2.85
27 | Cc1cc(NC(=O)Nc2ccc(N(C)C)cc2)c2cc(F)cc(F)c2n1 | 112
28 | CCNC(=O)Nc1ccc(Oc2ncnc(N)c2C=NOC)cc1Cl | 17
29 | C=C1c2cccc(O)c2C(O)=C2C(=O)[C@@]3(O)C(O)=C(C(N)=O)C(=O)[C@@H](N(C)C)[C@@H]3[C@@H](O)[C@H]12 | 94.6
30 | CCCC1OC2C[C@@H]3[C@H]4CCC5=CC(=O)C=C[C@]5(C)[C@H]4C(O)C[C@]3(C)[C@]2(C(=O)CO)O1 (some centres not stated) | 11.8
31 | O=C(O)C1=CC(O)C(O)[C@H](O)C1 (some centres not stated) | 105
32 | CCCCCCCCCCCCCC(=O)N[C@H](CO)[C@H](O)c1ccc([N+](=O)[O-])cc1 | 5.68
33 | Cc1cc2nc3c(=O)[nH]c(=O)nc-3n(CC(O)C(O)C(O)CO)c2cc1C (configuration not stated) | 101
34 | N#Cc1c(N(CC(=O)O)CC(=O)O)sc(C(=O)O)c1CC(=O)O | 9.17
35 | O=C(O)CCNc1cc(N2CCc3ccccc3CC2)nc(-c2ccccn2)n1 | 91.6
36 | CN1CCN(c2ncc(-c3cc(Cl)cc(Cl)c3Cl)c(N)n2)CC1 | 22.1

Assay: qHTS assay for measurement of the activity of small molecule inhibitors on Zika virus induced Caspase-3 activity in human iPSC derived neural progenitor cells (hNPCs) (AID 1224857); note: nearly all actives have a fitted effect of over 65% in size; note: potency is the fitted concentration of half-maximal effect; for activity change, negative = inhibition: % of control where 0% means no effect
Conditions: hNPCs ZIKV-induced caspase-3/7, Caspase-Glo luminescence, 6 h; series mostly up to 45.7 µM; activity change, negative = inhibition: at the top concentration
How it was run: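 In medium with heparin 2 ug/ml and cyclopamine 2 uM, hNPCs (350 cells/well) received compound for one hour and then Zika virus at 2 FFU/cell; caspase activity was measured by Caspase-Glo 3/7 luminescence 6 h post-infection.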

Row | SMILES | activity change, negative = inhibition | Potency
37 | O=c1[nH]nc(OCCCc2ccc(Cl)cc2)c(NCc2cccnc2)c1Br | 0.803% (inactive) | 
38 | CC[C@H]1OC(=O)[C@H](C)[C@@H](O[C@H]2C[C@@](C)(OC)[C@@H](O)[C@H](C)O2)[C@H](C)[C@@H](O[C@@H]2O[C@H](C)C[C@H](N(C)C)[C@H]2O)[C@](C)(O)C[C@H](C)C(=NOCOCCOC)[C@H](C)[C@@H](O)[C@]1(C)O | -8.76% (inactive) | 
39 | NC(N)=Nc1nc(CSCCC(N)=NS(N)(=O)=O)cs1 | 25.5% (inactive) | 
40 | COc1cc2nc(-c3cc(F)ccc3O)nc(N[C@@H]3CNC[C@@H]3C(C)(C)O)c2cc1OC | 10.4% (inactive) | 
41 | Cc1[nH]c(C=C2C(=O)Nc3ccc(S(=O)(=O)N(C)c4cccc(Cl)c4)cc32)c(C)c1C(=O)N1CCN(C)CC1 | -11.7% (inactive) | 
42 | C#CCN(C)CC1=Cc2ccccc2Oc2ccccc21 | -3.48% (inactive) | 
43 | Cc1ccccc1C(=O)c1ccc(Nc2ccc(Br)cc2N)cc1Cl | 35.6% (inactive) | 
44 | CN(CC=CC#CC(C)(C)C)Cc1cccc2ccccc12 | 215% (inactive) | 
45 | CC(O)=C(C#N)C(=O)Nc1ccc(C(F)(F)F)cc1 |  | 1.18 µM (active)
46 | CC(C)C[C@@H](C(=O)N[C@H](C(=O)OC1CCCC1)c1ccccc1)[C@H](O)C(=O)NO | -8.39% (inactive) | 
47 | COc1c(C)c2c(c(O)c1CC=C(C)CCC(=O)O)C(=O)OC2 | 24.9% (inactive) | 
48 | CC(C)CN(C[C@H](O)[C@H](Cc1ccccc1)NC(=O)O[C@H]1CCOC1)S(=O)(=O)c1ccc(N)cc1 | -2.14% (inactive) | 
49 | COc1ccc(-c2nc3ccc(C4=NNC(=O)CC4C)cc3[nH]2)cc1 (configuration not stated) | 16.2% (inactive) | 
50 | CCCCC(F)(F)[C@@]1(O)CC[C@H]2[C@H](CC(=O)[C@@H]2CCCCCCC(=O)O)O1 | -9.31% (inactive) | 
51 | CC1(C)[C@H]2CC[C@]3(C)[C@@H](C(=O)C=C4[C@@H]5C[C@@](C)(C(=O)O)CC[C@]5(C)CC[C@]43C)[C@@]2(C)CC[C@@H]1O | 1.85% (inactive) | 
52 | O=c1[nH]c(=O)n([C@H]2C[C@@H](O)[C@@H](CO)O2)cc1C(F)(F)F | -2.07% (inactive) | 
53 | Nc1ncnc2c1ncn2[C@@H]1O[C@H](CO)[C@@H](O)[C@@H]1O | -14.4% (inactive) | 
54 | CC(NCCc1ccc(O)cc1)C(O)c1ccc(O)cc1 (configuration not stated) | 9.6% (inactive) | 

Row | SMILES | activity change, negative = inhibition | Potency
55 | NC(=O)c1ncn([C@@H]2O[C@H](CO)[C@@H](O)[C@@H]2O)n1 | -24.9% (inactive) | 
56 | O=C(c1ccc(C(=O)N2CCC(N3CCCC3)CC2)c(Nc2ccccc2)c1)N1CCC(N2CCCC2)CC1 | 21.8% (inactive) | 
57 | C[C@@H]1[C@H](O)[C@@H](C)C=CC=CC=CC=CC=CC=CC=C[C@H](O[C@@H]2O[C@H](C)[C@H](O)[C@H](N)[C@@H]2O)C[C@@H]2O[C@](O)(C[C@@H](O)C[C@@H](O)[C@H](O)CC[C@@H](O)C[C@@H](O)CC(=O)O[C@H]1C)C[C@H](O)[C@@H]2C(=O)O | 11.3% (inactive) | 
58 | NS(=O)(=O)c1cc(Cl)c(Cl)c(S(N)(=O)=O)c1 | 18.9% (inactive) | 
59 | COc1cc(Cl)cn2c(-c3cccc(NC4CNC4)n3)cnc12 | 67.5% (inactive) | 
60 | CN1CCc2c(n(Cc3ccc(C(=O)NO)cc3)c3ccccc23)C1 | 27.4% (inactive) | 
61 | CC(C)C[C@@H](N)[C@H](O)C(=O)N[C@H](C(=O)N[C@H](C(=O)N[C@@H](CC(=O)O)C(=O)O)C(C)C)C(C)C | 95.9% (inactive) | 
62 | CC1(C)C(N(O)C(=O)Nc2ccc(Cl)cc2)N(c2ccc(Cl)cc2)C(=O)N1CC(=O)NN=CC=Cc1ccc([N+](=O)[O-])o1 (configuration not stated) | -6.32% (inactive) | 
63 | Cc1cc(NC(=O)Nc2ccc(N(C)C)cc2)c2cc(F)cc(F)c2n1 | -3.86% (inactive) | 
64 | CCNC(=O)Nc1ccc(Oc2ncnc(N)c2C=NOC)cc1Cl | 19.8% (inactive) | 
65 | C=C1c2cccc(O)c2C(O)=C2C(=O)[C@@]3(O)C(O)=C(C(N)=O)C(=O)[C@@H](N(C)C)[C@@H]3[C@@H](O)[C@H]12 | -28.3% (inactive) | 
66 | CCCC1OC2C[C@@H]3[C@H]4CCC5=CC(=O)C=C[C@]5(C)[C@H]4C(O)C[C@]3(C)[C@]2(C(=O)CO)O1 (some centres not stated) | 16.6% (inactive) | 
67 | O=C(O)C1=CC(O)C(O)[C@H](O)C1 (some centres not stated) | 21.2% (inactive) | 
68 | CCCCCCCCCCCCCC(=O)N[C@H](CO)[C@H](O)c1ccc([N+](=O)[O-])cc1 | -6.93% (inactive) | 
69 | Cc1cc2nc3c(=O)[nH]c(=O)nc-3n(CC(O)C(O)C(O)CO)c2cc1C (configuration not stated) | -3.62% (inactive) | 
70 | N#Cc1c(N(CC(=O)O)CC(=O)O)sc(C(=O)O)c1CC(=O)O | 5.41% (inactive) | 
71 | O=C(O)CCNc1cc(N2CCc3ccccc3CC2)nc(-c2ccccn2)n1 | -1.38% (inactive) | 
72 | CN1CCN(c2ncc(-c3cc(Cl)cc(Cl)c3Cl)c(N)n2)CC1 | -0.789% (inactive) | 
